# Measured values: PubChem BioAssay AID651899 (Broad Institute, 2012)
# Potency and affinity values are given separately. Calls of active or inactive are those of the source. Where a call stands in place of a potency, no number is given. The rule behind the calls is not given here.
# Assay: cytotoxicity in HEK293 cells, dose response, cytotoxicity control, cell-based, plate reader, cherry-pick (AID 651899);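 note: cells exposed to compound for 48 hours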
# Conditions: series mostly up to 26 µM
row,Structure (SMILES),outcome
1,CN(C(=O)CSc1nc2ccccc2c(=O)n1-c1ccccc1Cl)C1CCS(=O)(=O)C1 (stereo unspecified),inactive
2,Fc1ccc(-c2ccc3c(c2)C2CC3CCN2)cc1 (stereo unspecified),inactive
3,O=C(NCc1ccco1)c1ccc(-c2ccc3nccn3c2)cc1,inactive
4,COc1ccc(NC2CCCN(C(=O)c3ccc(C(C)=O)s3)C2)cc1 (stereo unspecified),inactive
5,O=C(c1ccc(Br)s1)N1CCN(Cc2ccc3c(c2)OCO3)CC1,inactive
6,COC(=O)C[C@H]1CC[C@@H]2[C@H](COC[C@@H](O)CN2C(=O)Nc2cccc(F)c2)O1,inactive
7,CCc1c(C(=O)NCCc2ccc(OC)c(OC)c2)[nH]c(C)c1C(C)=O,inactive
8,COC(=O)c1c(C(=O)OC)c(-c2ccc(F)cc2)n2c1CS(=O)C2 (stereo unspecified),inactive
9,O=C(Nc1cccnc1)c1ccc(N2CCOCC2)c([N+](=O)[O-])c1,inactive
10,Cc1cc(/C=C(/C#N)C(=O)Nc2ccccc2)c(C)n1-c1cccnc1,inactive
11,COc1cc(-c2n[nH]c(=S)n2Cc2ccccc2)cc(OC)c1OC,inactive
12,O=C(Nc1ccc2snnc2c1)N1CCOCC1,inactive
13,COc1cc2c(cc1NC(=O)c1cccnc1)CCCC2,inactive
14,CC(=O)c1ccc(N2CCN(C(=O)c3ccc(Br)cc3)CC2)c(F)c1,inactive
15,C[C@@H]1CN([C@@H](C)CO)C(=O)Cc2cc(NC(=O)Cn3cnnn3)ccc2O[C@H]1CN(C)Cc1ccc2c(c1)OCO2,inactive
16,C/C=C/c1ccc2c(c1)O[C@@H](CN(C)C(=O)c1ccc3c(c1)OCO3)[C@@H](C)CN([C@@H](C)CO)S2(=O)=O,inactive
17,CCNC(=O)[C@H]1[C@H](CO)[C@H]2Cn3c(ccc(-c4cccc(F)c4)c3=O)[C@H]2N1C(=O)Cc1cccnc1,inactive
18,CC(=O)OCC(=O)[C@@]1(OC(C)=O)[C@@H](C)C[C@H]2[C@@H]3C[C@H](F)C4=CC(=O)C=C[C@]4(C)[C@@]3(F)[C@@H](O)C[C@@]21C,inactive

row,Structure (SMILES),outcome
1,O=C(c1ccncc1)N1CC[C@@H]2[C@H](CO)Nc3ccc(Br)cc3[C@@H]21,inactive
2,COCC(=O)N1CC[C@@H]2[C@@H](CO)N(C)c3ccc(-c4ccc(F)cc4)cc3[C@@H]21,inactive
3,COc1cc(C(=O)Nc2cccnc2)cc(OC)c1OC,inactive
4,COC(=O)C1C(=O)C=C(Nc2ccc(F)cc2)CC1c1ccc(OC)cc1 (stereo unspecified),inactive
5,O=C(O)CN1C(=O)/C(=C\c2cc(Br)ccc2OCc2ccc([N+](=O)[O-])cc2)SC1=S,inactive
6,O=C(C[C@@H]1C[C@@H]2c3cc(NC(=O)c4cccnc4)ccc3O[C@@H]2[C@@H](CO)O1)NCc1cccc(F)c1,inactive
7,Cc1nc2nc(SCC(=O)N3CCOCC3)nn2c(C)c1Cc1ccccc1,inactive
8,O=C(c1ccc2c(c1)OCO2)N1CC[C@@H]2[C@H](CO)Nc3ccc(-c4ccc(F)cc4)cc3[C@@H]21,inactive
9,CN1c2ccc(-c3cccc(F)c3)cc2[C@H]2[C@H](CCN2C(=O)C2CCOCC2)[C@H]1CO,inactive
10,O=C(N[C@H]1CC[C@@H](CCn2cc(-c3cccnc3)nn2)O[C@@H]1CO)c1ccccc1F,inactive
11,CS(=O)(=O)N1[C@H](C(=O)NCc2ccncc2)[C@@H](CO)[C@@H]2Cn3c(ccc(C4=CCCCC4)c3=O)[C@@H]21,inactive
12,Cc1ccc(-n2ncc3c2CC(C)(C)CC3NC(=O)CCc2cccnc2)cc1 (stereo unspecified),inactive
13,CCCc1cc(=O)oc2c3c(cc(OCC(=O)NCCCn4ccnc4)c12)OC(C)(C)CC3,inactive
14,CCCC(=O)Nc1cccc(NC(=O)c2ccc(C)c([N+](=O)[O-])c2)c1,inactive
15,Cc1ccc(/C=C(\CCC(=O)O)c2nc3ccccc3s2)cc1[N+](=O)[O-],inactive
16,COC(=O)C1=C(C)Nc2sc(C(N)=O)c(N)c2C1c1ccncc1 (stereo unspecified),inactive
17,Nn1c(SCc2nc3ccccc3[nH]2)nnc1-c1cccnc1,inactive
18,C#CCSc1nnc(-c2sc(-c3ccccc3)nc2C)n1C,inactive
